The supplement of paper PMC10849652
Targets with a hit are over-represented here; the source holds about 8,800 in all. About 0.5% of all pairs of compound and target were hits. A number with no mark means an inactive call.

Columns and labels:
Experiment in all cases: log2 fold change, soluble protein after heating vs DMSO (PISA); higher = thermal stabilisation; K562 lysate, 10 uM; active = over 0.2 and 3.5 SD of the protein, either way, in both replicates (recomputed)
alvocidib = compound: CN1CC[C@H](c2c(O)cc(O)c3c(=O)cc(-c4ccccc4Cl)oc23)[C@H](O)C1 [alvocidib]
Outline: (§1)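 Values give the log-two fold change in thermal stability against solvent controls, from duplicates. Crude K562 extract at 1 mg/mL protein, made by dounce homogenisation in PBS pH 7.4 with 1 mM MgCl2, was treated with 10 μM compound for 30 min. After 3 min heating across 48°C-58°C, aliquots were pooled, adjusted to 0.5% NP-40 at 4°C and centrifuged at 21,000xg for 90 min. The supernatant was measured by TMTpro 16plex LC-MS/MS with channel sums equalised.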

Tubastatin A = compound: CN1CCc2c(c3ccccc3n2Cc2ccc(C(=O)NO)cc2)C1 [Tubastatin A]
Outline: as §1

[1] = compound: CNC(=O)C1=CC=CC=C1NC2=NC(=NC=C2Cl)NC3=C(C=C(C=C3)N4CCOCC4)OC
Outline: as §1

defactinib = compound: CNC(=O)c1ccc(Nc2ncc(C(F)(F)F)c(NCc3nccnc3N(C)S(C)(=O)=O)n2)cc1 [defactinib]
Outline: as §1

[2] = compound: CNc1nc(-c2ccc3c(N)n[nH]c3c2)cc(N2C[C@@H](C(=O)NC3CCCCC3)CC[C@H]2C)n1
Outline: as §1

encorafenib = compound: COC(=O)N[C@@H](C)CNc1nccc(-c2cn(C(C)C)nc2-c2cc(Cl)cc(NS(C)(=O)=O)c2F)n1 [encorafenib]
Outline: as §1

[3] = compound: COC(=O)[C@H](CCSC)NC(=O)C1=C(C=C(C=C1)NC[C@H](CS)N)C2=CC=CC=C2
Outline: as §1

alisertib = compound: COc1cc(Nc2ncc3c(n2)-c2ccc(Cl)cc2C(c2c(F)cccc2OC)=NC3)ccc1C(=O)O [alisertib]
Outline: as §1

[4] = compound: COc1cc2nc(-c3cc(F)ccc3O)nc(N[C@@H]3CNC[C@H]3C(C)(C)O)c2cc1OC
Outline: as §1

gefitinib = compound: COc1cc2ncnc(Nc3ccc(F)c(Cl)c3)c2cc1OCCCN1CCOCC1 [gefitinib]
Outline: as §1

lapatinib = compound: CS(=O)(=O)CCNCc1ccc(-c2ccc3ncnc(Nc4ccc(OCc5cccc(F)c5)c(Cl)c4)c3c2)o1 [lapatinib]
Outline: as §1

pictilisib = compound: CS(=O)(=O)N1CCN(Cc2cc3nc(-c4cccc5[nH]ncc45)nc(N4CCOCC4)c3s2)CC1 [pictilisib]
Outline: as §1

crizotinib = compound: C[C@@H](Oc1cc(-c2cnn(C3CCNCC3)c2)cnc1N)c1c(Cl)ccc(F)c1Cl [crizotinib]
Outline: as §1

[5] = compound: C[C@H](C1=CC=C(C=C1)C(=O)NC2=C3C=CNC3=NC=C2)N
Outline: as §1

duvelisib = compound: C[C@H](Nc1ncnc2nc[nH]c12)c1cc2cccc(Cl)c2c(=O)n1-c1ccccc1 [duvelisib]
Outline: as §1

gandotinib = compound: Cc1cc(Nc2cc(CN3CCOCC3)c3nc(C)c(Cc4ccc(Cl)cc4F)n3n2)n[nH]1 [gandotinib]
Outline: as §1

tozasertib = compound: Cc1cc(Nc2cc(N3CCN(C)CC3)nc(Sc3ccc(NC(=O)C4CC4)cc3)n2)n[nH]1 [tozasertib]
Outline: as §1

doramapimod = compound: Cc1ccc(-n2nc(C(C)(C)C)cc2NC(=O)Nc2ccc(OCCN3CCOCC3)c3ccccc23)cc1 [doramapimod]
Outline: as §1

bafetinib = compound: Cc1ccc(NC(=O)c2ccc(CN3CC[C@H](N(C)C)C3)c(C(F)(F)F)c2)cc1Nc1nccc(-c2cncnc2)n1 [bafetinib]
Outline: as §1

[6] = compound: Cc1cccc(CC(=O)N2CCc3c2ccc(-c2cn(C)c4ncnc(N)c24)c3F)n1
Outline: as §1

Sequence of UniProt Q9H089 (Q9H089 whole entry, looked up): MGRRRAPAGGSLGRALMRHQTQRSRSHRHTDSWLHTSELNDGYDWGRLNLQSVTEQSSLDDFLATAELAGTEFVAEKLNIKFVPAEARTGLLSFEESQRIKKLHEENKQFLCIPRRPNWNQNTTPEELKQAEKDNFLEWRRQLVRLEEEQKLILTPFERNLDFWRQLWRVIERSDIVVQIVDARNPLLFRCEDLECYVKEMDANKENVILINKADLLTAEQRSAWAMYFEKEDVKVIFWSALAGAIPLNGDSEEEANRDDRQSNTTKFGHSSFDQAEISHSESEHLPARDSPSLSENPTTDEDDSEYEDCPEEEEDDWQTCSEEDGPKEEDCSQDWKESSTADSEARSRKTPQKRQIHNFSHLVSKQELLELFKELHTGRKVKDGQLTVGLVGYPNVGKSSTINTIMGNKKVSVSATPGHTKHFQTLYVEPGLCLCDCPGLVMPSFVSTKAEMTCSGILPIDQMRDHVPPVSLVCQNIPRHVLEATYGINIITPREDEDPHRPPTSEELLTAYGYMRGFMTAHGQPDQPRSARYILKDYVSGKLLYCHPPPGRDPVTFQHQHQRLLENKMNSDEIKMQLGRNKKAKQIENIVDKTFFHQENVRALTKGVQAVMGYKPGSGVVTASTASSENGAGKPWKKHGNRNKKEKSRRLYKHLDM
Sequence of UniProt Q9H8H3 (Q9H8H3 whole entry, looked up): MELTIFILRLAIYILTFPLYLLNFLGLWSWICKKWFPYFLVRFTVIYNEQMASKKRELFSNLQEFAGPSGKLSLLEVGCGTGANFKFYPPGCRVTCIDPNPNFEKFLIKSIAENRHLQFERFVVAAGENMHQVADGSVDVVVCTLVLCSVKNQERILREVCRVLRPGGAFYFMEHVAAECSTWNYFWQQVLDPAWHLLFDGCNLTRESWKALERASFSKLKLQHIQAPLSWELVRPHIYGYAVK
Sequence of UniProt Q9BVC4 (Q9BVC4 whole entry, looked up): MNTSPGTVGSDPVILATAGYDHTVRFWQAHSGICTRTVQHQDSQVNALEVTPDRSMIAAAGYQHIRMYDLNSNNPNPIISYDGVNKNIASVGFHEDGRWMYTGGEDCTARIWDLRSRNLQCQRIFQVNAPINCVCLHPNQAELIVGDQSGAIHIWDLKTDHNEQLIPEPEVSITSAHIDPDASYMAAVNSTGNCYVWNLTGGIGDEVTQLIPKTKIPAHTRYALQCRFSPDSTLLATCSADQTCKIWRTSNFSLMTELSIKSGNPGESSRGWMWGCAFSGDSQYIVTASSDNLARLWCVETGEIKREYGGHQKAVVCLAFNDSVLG
Sequence of UniProt Q9UI95 (Q9UI95 whole entry, looked up): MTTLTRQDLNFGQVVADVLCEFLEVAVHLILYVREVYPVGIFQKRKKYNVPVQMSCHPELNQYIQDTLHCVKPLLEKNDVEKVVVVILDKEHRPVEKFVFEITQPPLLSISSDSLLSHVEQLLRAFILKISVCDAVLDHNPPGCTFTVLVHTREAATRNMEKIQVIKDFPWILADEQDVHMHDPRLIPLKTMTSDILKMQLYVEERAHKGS
Sequence of UniProt Q00013 (Q00013 whole entry, looked up): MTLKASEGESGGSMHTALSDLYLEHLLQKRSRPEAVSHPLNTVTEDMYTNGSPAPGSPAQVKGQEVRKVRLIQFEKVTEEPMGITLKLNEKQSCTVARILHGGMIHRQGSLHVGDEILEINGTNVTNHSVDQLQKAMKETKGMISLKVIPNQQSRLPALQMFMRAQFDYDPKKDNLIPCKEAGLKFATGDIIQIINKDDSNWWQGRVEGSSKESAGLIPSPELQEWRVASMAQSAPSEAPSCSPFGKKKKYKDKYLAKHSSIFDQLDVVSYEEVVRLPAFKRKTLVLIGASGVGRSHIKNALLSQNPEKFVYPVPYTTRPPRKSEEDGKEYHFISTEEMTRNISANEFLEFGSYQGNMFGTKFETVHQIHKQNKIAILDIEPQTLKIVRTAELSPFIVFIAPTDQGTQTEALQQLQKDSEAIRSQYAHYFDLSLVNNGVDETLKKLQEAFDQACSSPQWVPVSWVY
Sequence of UniProt O95297 (O95297 whole entry, looked up): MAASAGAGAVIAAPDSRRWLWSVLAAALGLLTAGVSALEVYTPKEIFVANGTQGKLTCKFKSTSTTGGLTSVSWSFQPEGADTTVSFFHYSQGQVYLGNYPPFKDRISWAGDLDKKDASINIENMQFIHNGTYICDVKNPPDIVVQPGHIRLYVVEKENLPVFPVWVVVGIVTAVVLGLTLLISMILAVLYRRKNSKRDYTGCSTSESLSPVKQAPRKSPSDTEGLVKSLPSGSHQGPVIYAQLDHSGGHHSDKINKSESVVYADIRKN
Sequence of UniProt P34949 (P34949 whole entry, looked up): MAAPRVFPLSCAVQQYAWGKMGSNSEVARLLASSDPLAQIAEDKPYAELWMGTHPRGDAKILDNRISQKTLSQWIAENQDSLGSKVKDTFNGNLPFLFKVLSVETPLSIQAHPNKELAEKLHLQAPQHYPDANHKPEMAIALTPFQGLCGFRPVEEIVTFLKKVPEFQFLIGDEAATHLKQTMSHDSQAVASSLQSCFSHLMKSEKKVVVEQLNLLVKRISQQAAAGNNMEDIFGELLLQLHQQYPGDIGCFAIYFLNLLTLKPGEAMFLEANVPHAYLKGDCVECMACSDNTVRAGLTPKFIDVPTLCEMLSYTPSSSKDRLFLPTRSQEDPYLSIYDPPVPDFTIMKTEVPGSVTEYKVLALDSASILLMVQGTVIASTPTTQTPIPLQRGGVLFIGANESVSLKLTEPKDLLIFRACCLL
Sequence of UniProt Q96RQ3 (Q96RQ3 whole entry, looked up): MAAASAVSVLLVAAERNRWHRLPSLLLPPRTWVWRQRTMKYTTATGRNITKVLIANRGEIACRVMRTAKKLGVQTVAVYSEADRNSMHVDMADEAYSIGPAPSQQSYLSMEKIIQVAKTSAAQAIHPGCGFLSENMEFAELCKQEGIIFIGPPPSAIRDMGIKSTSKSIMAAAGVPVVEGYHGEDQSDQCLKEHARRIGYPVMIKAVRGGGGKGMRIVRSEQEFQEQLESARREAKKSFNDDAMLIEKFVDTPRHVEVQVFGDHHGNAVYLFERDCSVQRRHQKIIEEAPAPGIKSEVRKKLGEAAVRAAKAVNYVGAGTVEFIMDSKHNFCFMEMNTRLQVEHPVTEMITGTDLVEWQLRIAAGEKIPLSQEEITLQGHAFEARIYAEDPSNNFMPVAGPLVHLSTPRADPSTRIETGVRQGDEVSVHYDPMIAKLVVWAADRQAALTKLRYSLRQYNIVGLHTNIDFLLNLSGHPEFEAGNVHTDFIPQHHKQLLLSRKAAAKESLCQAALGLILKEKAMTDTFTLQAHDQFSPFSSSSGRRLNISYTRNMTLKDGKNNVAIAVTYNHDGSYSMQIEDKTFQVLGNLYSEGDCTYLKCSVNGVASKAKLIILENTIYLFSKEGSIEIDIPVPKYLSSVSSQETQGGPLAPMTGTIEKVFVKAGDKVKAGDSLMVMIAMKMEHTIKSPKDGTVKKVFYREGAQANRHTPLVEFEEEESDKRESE
Sequence of UniProt Q8N4C8 (Q8N4C8 whole entry, looked up): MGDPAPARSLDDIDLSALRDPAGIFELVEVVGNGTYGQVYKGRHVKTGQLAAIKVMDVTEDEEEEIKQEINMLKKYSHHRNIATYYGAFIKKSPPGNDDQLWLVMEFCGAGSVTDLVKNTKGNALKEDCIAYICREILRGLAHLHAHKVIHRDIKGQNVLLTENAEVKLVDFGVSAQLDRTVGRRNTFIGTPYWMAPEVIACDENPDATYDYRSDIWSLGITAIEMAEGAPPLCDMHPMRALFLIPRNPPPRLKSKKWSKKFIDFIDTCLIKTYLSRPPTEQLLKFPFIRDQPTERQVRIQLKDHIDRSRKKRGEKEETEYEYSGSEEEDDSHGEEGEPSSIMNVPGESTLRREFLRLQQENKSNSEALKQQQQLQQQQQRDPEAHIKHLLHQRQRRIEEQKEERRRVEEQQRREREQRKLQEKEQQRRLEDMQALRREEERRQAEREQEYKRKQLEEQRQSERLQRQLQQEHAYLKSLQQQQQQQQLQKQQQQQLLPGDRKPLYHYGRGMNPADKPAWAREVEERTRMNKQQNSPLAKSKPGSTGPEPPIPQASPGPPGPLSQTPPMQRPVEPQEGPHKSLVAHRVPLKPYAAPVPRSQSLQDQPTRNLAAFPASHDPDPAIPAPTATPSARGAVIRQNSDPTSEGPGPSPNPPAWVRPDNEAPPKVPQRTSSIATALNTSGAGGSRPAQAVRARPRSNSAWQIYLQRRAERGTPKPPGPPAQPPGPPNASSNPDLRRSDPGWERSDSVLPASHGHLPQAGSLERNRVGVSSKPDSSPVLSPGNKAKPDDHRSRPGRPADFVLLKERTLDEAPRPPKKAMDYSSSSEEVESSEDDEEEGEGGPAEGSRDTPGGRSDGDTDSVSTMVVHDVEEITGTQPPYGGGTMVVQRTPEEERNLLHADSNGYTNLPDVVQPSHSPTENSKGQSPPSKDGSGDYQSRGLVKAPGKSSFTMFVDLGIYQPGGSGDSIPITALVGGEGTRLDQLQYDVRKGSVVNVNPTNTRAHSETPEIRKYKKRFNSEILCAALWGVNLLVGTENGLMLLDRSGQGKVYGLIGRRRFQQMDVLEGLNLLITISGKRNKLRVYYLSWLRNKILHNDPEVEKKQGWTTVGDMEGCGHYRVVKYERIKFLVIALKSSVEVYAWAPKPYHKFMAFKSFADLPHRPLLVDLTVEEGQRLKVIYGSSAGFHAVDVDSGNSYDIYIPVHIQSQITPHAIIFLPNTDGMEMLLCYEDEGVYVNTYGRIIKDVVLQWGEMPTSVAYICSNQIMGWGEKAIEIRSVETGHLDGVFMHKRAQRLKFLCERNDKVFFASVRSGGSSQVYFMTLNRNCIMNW
Sequence of UniProt Q9GZY8 (Q9GZY8 whole entry, looked up): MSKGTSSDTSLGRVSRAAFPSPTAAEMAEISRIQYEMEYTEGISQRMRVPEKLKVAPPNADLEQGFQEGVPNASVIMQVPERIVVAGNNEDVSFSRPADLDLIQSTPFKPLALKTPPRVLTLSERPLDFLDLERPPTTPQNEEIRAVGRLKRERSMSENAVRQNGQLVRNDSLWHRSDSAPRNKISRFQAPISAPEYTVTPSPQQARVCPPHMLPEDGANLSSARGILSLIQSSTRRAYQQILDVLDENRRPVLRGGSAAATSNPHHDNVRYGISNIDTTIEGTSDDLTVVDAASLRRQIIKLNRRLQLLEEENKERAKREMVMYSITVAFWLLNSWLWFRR

Target	log2 fold change (alvocidib)	log2 fold change (Tubastatin A)	log2 fold change [1]	log2 fold change (defactinib)	log2 fold change [2]	log2 fold change (encorafenib)	log2 fold change [3]	log2 fold change (alisertib)	log2 fold change [4]	log2 fold change (gefitinib)	log2 fold change (lapatinib)	log2 fold change (pictilisib)	log2 fold change (crizotinib)	log2 fold change [5]	log2 fold change (duvelisib)	log2 fold change (gandotinib)	log2 fold change (tozasertib)	log2 fold change (doramapimod)	log2 fold change (bafetinib)	log2 fold change [6]
LSG1 (UniProt Q9H089)	-0.079	-0.016	-0.046	0.003	-0.077	0.046	0.303 (active)	-0.017	-0.028	-0.059	-0.002	-0.044	-0.191	-0.099	-0.075	0.037	-0.03	0.085	-0.077	0.072
LIMS1 isoform 3 (UniProt P48059)	-0.014	0.034	0.017	0.048	0.02	0.004	-0.118	0.011	-0.003	-0.097	0.002	-0.019	0.103	-0.045	-0.023	0.008	-0.02	-0.068	-0.035	0.038
KIF14 (UniProt Q15058)	-0.031	-0.217	0.032	0.043	0.011	0.038	0.045	-0.028	0.013	0.001	0.016	-0.277	-0.053	-0.082	0.025	-0.011	0.002	0.046	-0.087	0.042
LPIN1 isoform 7 (UniProt Q14693)	-0.054	-0.05	-0.006	0.003	-0.1	0.089	-0.064	-0.028	0.007	-0.04	-0.052	-0.082	-0.035	-0.069	-0.097	-0.005	0.012	0.013	-0.04	0.097
MAP2K4 isoform 2 (UniProt P45985)	0.137	-0.08	0.081	0.013	0.061	0.122	0.087	-0.069	-0.022	-0.032	-0.036	-0.077	-0.086	0.619 (active)	-0.012	-0.031	-0.087	-0.032	-0.05	-0.059
KLC4 isoform 3 (UniProt Q9NSK0)	-0.01	-0.091	-0.008	0.014	-0.084	0.014	0.007	0.014	0.014	-0.028	-0.002	-0.053	-0.027	0.019	0.029	-0.074	-0.021	0.034	-0.018	0.001
MOSPD2 (UniProt Q8NHP6)	-0.028	-0.034	-0.03	0.11	-0.015	0.053	-0.026	0.125	-0.027	-0.039	0.01	-0.036	-0.041	-0.076	-0.02	0.003	0.021	0.022	-0.009	0.1
LARP4B (UniProt Q92615)	0.001	-0.118	0.005	0.023	-0.027	0.024	0.015	0.025	-0.013	-0.006	0.01	0.016	-0.019	-0.051	-0.033	0.029	-0.009	-0.044	-0.047	0.096
LARS (UniProt Q9P2J5)	0.051	-0.153	0.006	0.023	-0.054	0.001	0.097	0.01	-0.013	-0.007	-0.004	-0.015	-0.043	0.047	-0.013	-0.081	0.012	-0.009	-0.048	-0.005
MCCC1 (UniProt Q96RQ3)	0.063	-0.036	0.003	-0.002	-0.025	0.012	-0.057	0	0.001	0.017	-0.022	-0.038	-0.004	0.106	0.017	-0.14	-0.019	0.003	-0.048	-0.093
MPI (UniProt P34949)	0.051	0.024	-0.02	-0.007	0.035	-0.01	0.477 (active)	0.018	0.01	-0.014	0.02	-0.017	-0.029	0.174	0.007	-0.055	-0.043	0.032	0.013	-0.014
MAD2L2 (UniProt Q9UI95)	-0.026	0.051	0.033	0.06	0.064	-0.069	0.022	0.04	0.135	-0.006	-0.003	0.058	-0.142	-0.008	-0.001	-0.127	0.042	0.022	-0.11	0.073
KPNA2 (UniProt P52292)	0.018	-0.083	-0.012	0.012	-0.013	-0.005	0.122	0.008	-0.017	0.003	-0.016	0.024	-0.063	-0.001	0.011	-0.066	0.017	0.003	-0.028	0.05
MPP1 (UniProt Q00013)	-0.01	-0.01	-0.007	-0.002	0.01	-0.015	0.011	-0.008	-0.007	0	0.006	0.016	0.001	-0.006	0.012	-0.008	0.017	0.006	-0.015	0.001
MPZL1 (UniProt O95297)	-0.01	0.048	-0.014	0.01	0.028	0.045	-0.082	0.007	0.012	0.016	-0.006	-0.026	0.074	0.132	0.001	-0.009	-0.029	-0.087	-0.027	-0.107
MORC2 (UniProt Q9Y6X9)	0.018	-0.095	0	0.013	-0.012	0.02	0.025	0.001	-0.008	-0.02	0.016	0.015	-0.012	-0.049	0.04	-0.032	0.008	0.012	-0.032	0.043
MLST8 (UniProt Q9BVC4)	0.009	-0.072	-0.059	-0.023	-0.059	-0.012	0.038	-0.016	-0.01	-0.004	-0.028	-0.073	0.004	-0.034	-0.028	-0.055	0.078	0.08	-0.026	0.032
MACO1 (UniProt Q8N5G2)	-0.003	-0.003	-0.012	0.01	0.119	-0.101	-0.016	-0.024	-0.005	0.04	0.016	0.041	0.003	-0.019	0.015	-0.008	0.138	-0.035	-0.001	-0.001
LPCAT1 (UniProt Q8NF37)	-0.117	0.117	0.067	0.045	0.097	0.037	-0.063	0.07	-0.01	-0.009	0.005	-0.034	-0.031	-0.209	-0.107	0.115	0.006	-0.048	-0.072	0.078
MFF isoform 2 (UniProt Q9GZY8)	-0.046	-0.038	-0.052	0.027	0.024	0.068	-0.113	0.042	-0.075	0.048	0.055	0.028	0	-0.239 (active)	0.022	0.106	-0.031	-0.035	-0.031	0.24
METTL7A (UniProt Q9H8H3)	-0.079	0.014	0.003	0.011	0.041	-0.041	0.151	-0.036	-0.01	-0.046	0.023	0.019	0.177	-0.019	0.021	0.226	-0.081	0.071	0.048	0.019
LAMP1 (UniProt P11279)	-0.242	0.051	-0.013	-0.03	0.059	0.015	-0.047	0.017	0.028	0.053	-0.033	-0.014	-0.014	-0.496 (active)	0.005	0.241 (active)	-0.05	-0.044	-0.065	0.172
MINK1 (UniProt Q8N4C8)	-0.049	-0.137	0.055	0.025	0.109	-0.133	0.022	0.051	-0.003		-0.084	-0.02	-0.149	0.271	0.026	-0.102	0.014	0.24	-0.158	0.249
MAP4K5 (UniProt Q9Y4K4)	0.045	-0.021	0.068	0.125	-0.006	0.009	-0.191	-0.027	0.189	0.086	-0.035	0.044		0.013	-0.021	0.055	0.152	-0.04	-0.046	0.112
